A short description of test [1]: qHTS assay to identify small molecule agonists of the RXR signaling pathway - cell viability counter screen (AID 1159529).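 Also: HEK 293T cells carrying an RXR-alpha UAS beta-lactamase reporter; series mostly up to about 77 µM; nearly all actives have a fitted effect of over 50% in size.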 The gist of the method:
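Counter screen: CellTiter-Glo luminescence. Cells: RXR-alpha-UAS-bla HEK 293T. Medium: 2% charcoal-stripped FBS. Treatment: 16 h, 37 C. Reagent incubation: 30 min, RT.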
In general terms: In qHTS, concentration-response curves come from the screen itself.

Test [2] can be described thus: qHTS assay to identify small molecule antagonists of the retinoid acid receptor (RAR) signaling pathway - cell viability counter screen (AID 1159551). Also: nearly all actives have a fitted effect of over 35% in size. The gist of the method:
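Cytotoxicity counter screen in C3RL4 cells: 6 h compound exposure with 1 uM retinol (final), viability from cellular ATP by luminescence.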

Test [3] can be described thus: qHTS assay to identify small molecule antagonists of the retinoic acid receptor (RAR) signaling pathway (AID 1159552; also: nearly all actives have a fitted effect of over 50% in size; also: potency is read from the fitted curve at half-maximal effect). The gist of the method: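 Antagonism of retinol-induced RARE reporter activity was measured in C3RL4 cells. Exposure to compounds and 1 uM final retinol lasted 6 hr at 37 C, with luminescence as endpoint.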
Test [4] is described as follows: qHTS assay to identify small molecule agonists of the retinoic acid receptor (RAR) signaling pathway (AID 1159553). The gist of the method: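 Agonist activity was scored in C3RL4 cells bearing a retinoic acid response element luciferase construct. Cells were treated with compounds for 6 hr at 37 C, and luciferase signal was measured as luminescence.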
Test [5] can be described thus: qHTS assay to identify small molecule antagonists of the estrogen related receptor (ERR) signaling pathway from Tox21 library - cell viability counter screen (AID 1224834). Also: nearly all actives have a fitted effect of over 30% in size. The gist of the method: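 Cytotoxicity of test substances is gauged in the same ERR cells used for the antagonist screen, after 17.5 h of compound treatment at 37 C, by CellTiter-Fluor fluorescence measured after 30 min.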

The target in test [6] is Luciferin 4-monooxygenase (Photinus pyralis) (UniProt P08659). As to the kind of experiment: qHTS assay to identify small molecule inhibitors of firefly luciferase (AID 1224835). Also: series mostly up to about 120 µM; nearly all actives have a fitted effect of over 25% in size. The gist of the method:
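Quantitative HTS format; KM concentrations of both substrates. Purified P. pyralis FLuc activity quantified from luminescence images.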

Test [7] can be described thus: qHTS assay to identify small molecule agonists of the constitutive androstane receptor (CAR) signaling pathway - cell viability counter screen (AID 1224836). Also: series mostly up to about 92 µM; nearly all actives have a fitted effect of over 45% in size. The gist of the method:
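Double-stable HepG2 hepatoma cells (hCAR plus CYP2B6-2.2kb) are treated for 23 h at 37 C with test compounds in 15-point concentration series. PK11195 at 0.75 uM final is co-added. Cell viability is quantified by CellTiter-Fluor.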

Test [8] can be described thus: qHTS assay to identify small molecule antagonists of the constitutive androstane receptor (CAR) signaling pathway - cell viability counter screen (AID 1224837). Also: series mostly up to about 92 µM; nearly all actives have a fitted effect of over 45% in size. The gist of the method:
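Multiplexed cytotoxicity read-out for the CAR antagonist screen: double-stable HepG2-CYP2B6-hCAR cells co-treated with 50 nM CITCO (final) and compound over 15 concentrations, incubated 23 hr, then assessed by CellTiter-Fluor fluorescence.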

The target in test [9] is Nuclear receptor subfamily 1 group I member 3 (Homo sapiens) (UniProt Q14994). As to the kind of experiment: qHTS assay to identify small molecule antagonists of the constitutive androstane receptor (CAR) signaling pathway (AID 1224838). Also: nearly all actives have a fitted effect of over 40% in size. The gist of the method:
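Compounds were titrated across 15 concentrations onto HepG2 cells double-stably expressing hCAR and a CYP2B6-2.2kb reporter, together with 50 nM CITCO (final). After 24 h at 37 C, luciferase activity was measured by luminescence.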

Test [10] shares this target. In words: qHTS assay to identify small molecule agonists of the constitutive androstane receptor (CAR) signaling pathway (AID 1224839). Also: nearly all actives have a fitted effect of over 15% in size. Also: potency is read from the fitted curve at half-maximal effect. The gist of the method:
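Readout: firefly luciferase luminescence via ONE-Glo. System: HepG2 double-stable for hCAR and CYP2B6-2.2kb. Conditions: 15-point compound titration, PK11195 at 0.75 uM final, 24 h incubation.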

Test [11] is described as follows: qHTS assay to identify small molecule antagonists of the estrogen related receptor signaling pathway with the pleiotropic PPARgamma coactivator (PGC) from Tox21 10K library - cell viability counter screen (AID 1224840; active = well fitted cell-killing curve with a large enough effect in the repeat runs, not every such curve was filed as active; also: nearly all actives have a fitted effect of over 40% in size). The gist of the method: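 Step one, plate 2,000 PGC/ERR cells per well; step two, incubate 6 h at 37 C/5% CO2; step three, pin-transfer compounds; step four, incubate 17.5 h; step five, add CellTiter-Fluor and read fluorescence after 30 min.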

Test [12] can be described thus: qHTS assay to identify small molecule agonists of the estrogen related receptor signaling pathway with the pleiotropic PPARgamma coactivator (PGC) from Tox21 10K library (AID 1224842). Also: nearly all actives have a fitted effect of over 15% in size. The gist of the method: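 PGC/ERR reporter cells (NTP line) were seeded 2,000 per well, rested 6 h at 37 C/5% CO2, then pin-dosed with compounds in DMSO for 18 h at 37 C; luciferase read by One-Glo luminescence after 30 min at room temperature.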

The target of test [13] is Thyrotropin receptor (Homo sapiens) (UniProt P16473). In words: qHTS assay to identify small molecule agonists of the thyroid stimulating hormone receptor (TSHR) signaling pathway (AID 1224843; calls by dose curve; also: nearly all actives have a fitted effect of over 45% in size). The gist of the method:
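Cell line HEK293 with TSHR; density 800/well. Exposure 30 min RT. Readout HTRF cAMP (cAMP-d2/anti-cAMP-cryptate), 1 h RT before reading.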

The nature of test [14]: qHTS assay to identify small molecule antagonists of the estrogen related receptor signaling pathway with the pleiotropic PPARgamma coactivator (PGC) from Tox21 10K library (AID 1224841; call rule not given here; also: series mostly up to about 92 µM; actives are mostly falling curves and most rising ones were filed inactive; nearly all actives have a fitted effect of over 50% in size). The gist of the method:
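Antagonism in this quantitative HTS is taken from loss of luciferase signal in PGC/ERR cells. Cells (2,000/well) are treated with compounds in DMSO after a 6 h settling period and read by One-Glo luminescence after 18 h.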

SMILES strings stand for the structures. Inconclusive results are not listed. The source made the active and inactive calls. Unless noted, calls follow the shape of the dose curve; as a rule, active = well fitted curve in the direction sought with a large enough effect in the repeat runs; inconclusive = weak or mixed curves; inactive = no such curve, though single readings can be large; an effect the other way counts as inactive or inconclusive.

Chain of Nuclear receptor subfamily 1 group I member 3 (Homo sapiens) (Q14994 whole entry, looked up): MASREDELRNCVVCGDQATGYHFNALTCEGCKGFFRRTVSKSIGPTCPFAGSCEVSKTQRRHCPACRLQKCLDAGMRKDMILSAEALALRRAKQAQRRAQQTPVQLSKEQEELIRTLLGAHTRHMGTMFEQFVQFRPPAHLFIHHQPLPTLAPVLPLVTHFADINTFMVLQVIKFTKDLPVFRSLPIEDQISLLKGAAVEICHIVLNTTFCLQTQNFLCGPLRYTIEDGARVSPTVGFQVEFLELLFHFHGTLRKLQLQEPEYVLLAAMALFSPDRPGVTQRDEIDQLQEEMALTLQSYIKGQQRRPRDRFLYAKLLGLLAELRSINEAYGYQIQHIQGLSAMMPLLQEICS
Chain of Luciferin 4-monooxygenase (Photinus pyralis) (P08659 whole entry, looked up): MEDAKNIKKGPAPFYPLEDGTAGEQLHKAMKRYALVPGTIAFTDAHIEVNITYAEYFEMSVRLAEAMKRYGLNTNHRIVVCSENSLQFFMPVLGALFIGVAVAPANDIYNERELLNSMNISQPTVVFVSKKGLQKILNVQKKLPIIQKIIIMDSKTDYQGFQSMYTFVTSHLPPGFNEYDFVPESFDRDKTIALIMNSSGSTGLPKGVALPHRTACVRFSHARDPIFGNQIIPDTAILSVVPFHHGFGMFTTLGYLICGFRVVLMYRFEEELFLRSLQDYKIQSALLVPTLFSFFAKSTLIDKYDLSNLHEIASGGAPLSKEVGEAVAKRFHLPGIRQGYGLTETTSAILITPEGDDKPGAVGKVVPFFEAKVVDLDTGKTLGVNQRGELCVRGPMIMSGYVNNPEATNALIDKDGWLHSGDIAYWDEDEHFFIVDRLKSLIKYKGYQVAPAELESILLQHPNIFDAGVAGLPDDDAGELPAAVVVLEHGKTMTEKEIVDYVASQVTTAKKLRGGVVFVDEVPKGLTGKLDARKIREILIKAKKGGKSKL
Chain of Thyrotropin receptor (Homo sapiens) (P16473 whole entry, looked up): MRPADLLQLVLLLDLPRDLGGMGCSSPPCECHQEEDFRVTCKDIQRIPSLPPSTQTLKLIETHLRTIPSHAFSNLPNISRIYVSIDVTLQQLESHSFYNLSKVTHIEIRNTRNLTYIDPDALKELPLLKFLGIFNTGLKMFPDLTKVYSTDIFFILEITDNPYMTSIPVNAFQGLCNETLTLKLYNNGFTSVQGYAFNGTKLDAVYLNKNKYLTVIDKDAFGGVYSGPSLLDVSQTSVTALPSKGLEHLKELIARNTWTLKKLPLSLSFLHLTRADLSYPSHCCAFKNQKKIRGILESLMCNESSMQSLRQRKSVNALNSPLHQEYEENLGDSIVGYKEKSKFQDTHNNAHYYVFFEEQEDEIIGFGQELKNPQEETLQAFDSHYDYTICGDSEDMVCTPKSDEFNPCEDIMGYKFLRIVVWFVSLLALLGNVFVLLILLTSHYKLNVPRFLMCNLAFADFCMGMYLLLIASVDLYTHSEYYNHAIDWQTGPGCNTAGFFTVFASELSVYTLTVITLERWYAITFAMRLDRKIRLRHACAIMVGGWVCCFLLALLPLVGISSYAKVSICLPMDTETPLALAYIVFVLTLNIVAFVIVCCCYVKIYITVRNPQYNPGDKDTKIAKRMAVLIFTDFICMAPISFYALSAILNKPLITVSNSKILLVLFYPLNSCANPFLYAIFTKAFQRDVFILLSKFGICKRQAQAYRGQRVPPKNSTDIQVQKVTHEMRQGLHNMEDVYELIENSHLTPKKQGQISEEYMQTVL

In the case of `CC1(C)C(C=C(Cl)Cl)C1C(=O)OC(C#N)c1ccc(F)c(Oc2ccccc2)c1` (stereo not given), the Potency entry in test [1], in [2], in test [3], in [4], in test [5] and in test [6] was “inactive” each time. Further, the Potency entry in [7], in test [8], in [9], in [10], in test [11] and in [12] was “inactive” throughout.
As to `Cc1cccc(Cc2cnc[nH]2)c1C`, the Potency result in test [1], in test [2], in test [3], in [4], in test [5] and in test [6] was “inactive” in each case. For the same molecule, the Potency result in test [7], in test [8], in test [9], in test [10], in test [11] and in [13] was “inactive” each time.
As for `Nc1nc(N)nc(Cl)n1`, the Potency entry in test [1], in [2], in test [3], in [4], in test [5] and in test [6] was “inactive” in each case. The Potency entry in test [7], in [8], in test [9], in [10], in test [11] and in [13] was “inactive” each time.
In the case of `O=Cc1ccccc1`, the Potency result in test [1], in test [2], in [3], in test [4], in test [5] and in [6] was “inactive” throughout. Further, the Potency entry in test [7], in test [8], in [9], in test [10], in [11] and in test [14] was “inactive” each time. In addition, the Potency entry in [13] is “inactive”.
`CC(C)NCC(O)c1ccccc1Cl` (stereo not given): the Potency entry in [1], in [2], in test [3], in test [4], in test [5] and in test [6] was “inactive” each time. The Potency result in test [7], in test [8], in test [9], in test [11] and in test [12] was “inactive” each time.
Turning to `CCNc1nc(NC(C)C(C)C)nc(SC)n1` (stereo not given), the Potency entry in test [1], in test [2], in test [3], in test [4], in test [5] and in [6] was “inactive” in each case. Moreover, the Potency entry in test [7], in test [8], in test [9] and in test [11] was “inactive” throughout.
In the case of `CC1(C)[C@H](/C=C2\CCSC2=O)[C@@H]1C(=O)OCc1coc(Cc2ccccc2)c1`, the Potency result in [1], in [2], in [3], in test [4], in test [5] and in test [6] was “inactive” in each case. In addition, the Potency entry in [7], in [8], in test [9] and in [11] was “inactive” throughout.
Consider `CCCCC(CC)COC(=O)OOC(C)(C)C` (stereo not given), for which the Potency result in test [1], in test [2], in test [3], in [4], in [5] and in [6] was “inactive” throughout. The Potency result in [7], in test [8], in [9], in [10] and in [11] was “inactive” throughout.
`CC1CCCC1`: the Potency result in test [1], in [2], in test [3], in [4], in test [5] and in test [6] was “inactive” in each case. For the same molecule, the Potency entry in test [7], in [8], in test [9], in test [10], in [11] and in test [13] was “inactive” each time.
Take `Oc1cc(Cl)cc(Cl)c1`: the Potency result in test [1], in test [2], in test [3], in test [4], in test [5] and in [6] was “inactive” throughout. For the same molecule, the Potency entry in [7], in [8], in [9], in test [11] and in test [12] was “inactive” throughout.
Turning to `CCOC(=O)CCN(SN(C)C(=O)Oc1cccc2c1OC(C)(C)C2)C(C)C`, the Potency result in test [1], in test [2], in [4], in test [5], in test [6] and in test [7] was “inactive” each time. Besides, the Potency result in test [8], in [9] and in [13] was “inactive” throughout. Further, the Potency in test [3] was 61.1 µM (active); in [10], 27.3 µM (active).
